# Screening results as filed in PubChem.
# Most compounds without a hit are left out; they make up all but 11% or so of the library.
# Gal4-VP16 FLuc: VP16 counterscreen qHTS for inhibitors of ROR gamma transcriptional activity; actives 3.5% (n = 310,000); Drosophila S2 Gal4-VP16 UAS-luciferase, luminescence, 20 h; AID 2546, 2010; Potency, µM (series often up to 53.6 µM), without a hit: top-dose activity, negative = inhibition, actives largely listed as inhibitors;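 also: Gal4-VP16 expression switched on by copper sulfate through the metallothionein promoter; potency is read from the fitted curve at half-maximal effect; % is scaled to controls: 0 for no effect and ±100 for the full control effect; nearly all actives have a fitted effect of over 50% in size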
# SW480 rerep: A quantitative high throughput screen for small molecules that induce DNA re-replication in SW480 colon adenocarcinoma cells; SW480 DNA re-replication, Hoechst DNA content imaging, 48 h; Potency, µM (doses to about 46.1 µM), without a hit: at the top dose re-replication activation, actives largely listed as activators; actives 1.8% (n = 340,000); also: potency is read from the fitted curve at half-maximal effect; % of control where 0% means no effect; nearly all actives have a fitted effect of over 55% in size
#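 DNA re-replication was detected as more nuclei of elevated Hoechst intensity after 48 hr exposure to compound (23 nL pinned per well of 250 cells).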
# MCF10A rereplic: A quantitative high throughput screen for small molecules that induce DNA re-replication in MCF 10a normal breast cells. actives 2.9% (n = 350,000). MCF 10A DNA re-replication, Hoechst nuclear intensity, 48 h. Potency, µM (highest dose often 46.1 µM), for the others: at the highest dose activity, positive = re-replication, usual class: activators. AID 624296, 2012; also: potency is read from the fitted curve at half-maximal effect; % of control where 0% means no effect; nearly all actives have a fitted effect of over 50% in size
# RORg inh: qHTS for inhibitors of ROR gamma transcriptional activity. Nuclear receptor ROR-gamma (Mus musculus), P51450. Drosophila S2 Gal4-RORgamma UAS-luciferase reporter, 20 h. Potency, µM (series often up to 53.6 µM), inactives show at the top dose activity change, negative = inhibition, most hits filed as inhibitors. actives 5.4% (n = 310,000); also: potency is read from the fitted curve at half-maximal effect; % is scaled to controls: 0 for no effect and ±100 for the full control effect; nearly all actives have a fitted effect of over 60% in size
# Target sequence (P51450 whole entry, looked up, the tested form may be a part): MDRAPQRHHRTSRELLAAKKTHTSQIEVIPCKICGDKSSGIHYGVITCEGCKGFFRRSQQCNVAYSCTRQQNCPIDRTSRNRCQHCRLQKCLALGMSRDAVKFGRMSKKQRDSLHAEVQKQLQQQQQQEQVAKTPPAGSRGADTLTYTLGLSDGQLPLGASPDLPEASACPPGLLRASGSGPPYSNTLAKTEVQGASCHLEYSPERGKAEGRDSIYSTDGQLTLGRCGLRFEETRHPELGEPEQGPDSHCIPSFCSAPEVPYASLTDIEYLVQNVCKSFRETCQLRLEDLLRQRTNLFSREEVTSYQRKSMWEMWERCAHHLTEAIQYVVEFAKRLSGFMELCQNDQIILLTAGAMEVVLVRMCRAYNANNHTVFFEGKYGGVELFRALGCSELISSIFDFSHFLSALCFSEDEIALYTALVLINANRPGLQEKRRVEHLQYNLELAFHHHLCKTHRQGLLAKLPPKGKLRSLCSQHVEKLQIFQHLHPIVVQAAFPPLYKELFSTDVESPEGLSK
#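 In this cell-based reporter format, copper sulfate (700 uM final) drives Gal4–ROR gamma fusion expression from a metallothionein promoter in Drosophila Schneider cells; compounds preincubated 1 hr, reporter read after 20 hr at ambient temperature.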
# IL1B secr inh: qHTS for Inhibitors of Inflammasome Signaling: IL-1-beta AlphaLISA Primary Screen; activity change, % at 57.5 µM; THP-1 LPS/ATP IL-1B secretion, AlphaLISA, 16 h; stronger effect = lower value; actives 4.7% (n = 360,000); in the data active = activity change below about -50%; inconclusive = mostly about -30% to -49%; also: % is scaled to controls: 0 for no effect and ±100 for the full control effect
#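 THP-1 cells pretreated 1 hr with compounds (up to 57.5 uM final), then stimulated with LPS (250 ng/mL final) plus ATP (1.25 mM final); secreted IL-1B measured by AlphaLISA after 16 hr, decreased signal indicating inhibition.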
# Numbers without * were called inactive; u = inconclusive; x = no result given; [ ] = dose if it differs, or a comment. Unless noted, calls follow the shape of the dose curve; as a rule, active = well fitted curve in the direction sought with a large enough effect; inconclusive = small, poorly fitted or top-dose-only effect, or another doubt; inactive = no such curve, though single readings can be large; an effect the other way counts as inactive or inconclusive.
SMILES,Gal4-VP16 FLuc,SW480 rerep,MCF10A rereplic,RORg inh,IL1B secr inh
COc1ccc(C(=O)Nc2cc(-c3ccc(C)cc3)no2)cc1,-24%,-23%,u,3.2µM*,10
C[C@H](O)[C@@H]1C(=O)N2CCc3ccc(-c4ccccc4)cc3[C@@H]2C[C@@H]1N(C)C(=O)Nc1cc(Cl)cc(Cl)c1,x,-2%,4%,x,u
COc1ccc(C(=O)COC(=O)CCc2ccccc2)cc1,-2%,5%,-17%,2%,15
CCOC(=O)C1(C)CCN1C(=O)c1ccc(C(=O)OC)cc1 (stereo unspecified),x,x,x,x,19
C/C(=N/NC(=O)c1cccs1)c1cccs1,-2%,-1%,3%,u,-14
O=C(Nc1cccc(NC(=O)c2cccs2)c1)c1ccc(F)cc1,7%,4%,4%,41%,-61*
O=C(NNS(=O)(=O)c1ccc2ccccc2c1)NC1CCCCC1,4%,-5%,-5%,6%,-3
C=CCOc1ccc(CN(C)C(=O)c2ccc(CNS(=O)(=O)c3ccc(C)c(C)c3)cc2)cc1,x,-9%,u,x,-55*
COc1cc2c(c(OC)c1OC)-c1ccc(NCc3ccccc3)c(=O)cc1C(NC(C)=O)CC2 (stereo unspecified),x,x,x,x,85
Cc1c(CNCCc2ccc(Cl)cc2)c(C(=O)O)c(C)n1-c1ccccc1,-2%,2%,-6%,19%,-9
COC(=O)C1(C(=O)OC)c2ncccc2N(S(=O)(=O)c2ccc(C)cc2)C1CC(=O)c1ccccc1 (stereo unspecified),x,x,x,x,0
CC(=O)Nc1ccc(NC(=O)C(NS(=O)(=O)c2cccc3nsnc23)C(C)C)cc1 (stereo unspecified),0%,-8%,-2%,-6%,44
COc1ccc(-c2nnc(N3CCCCC3)c3ccccc23)cc1,-9%,-5%,-14%,-1%,-66*
CCN1C/C(=C\c2cc(OC)c(OC)c(OC)c2)C2=NN(c3ccccc3)C(c3cc(OC)c(OC)c(OC)c3)C2C1 (stereo unspecified),x,u,u,x,17
COc1ccc(/C=C2\NC(=S)N(CC3CCCO3)C2=O)c(OC)c1 (stereo unspecified),u,-6%,u,16µM*,u
COc1ccc(OC)c(NC(=O)CN(Cc2ccc(F)cc2)C2CCCCC2)c1,18µM*,1%,18µM*,u,-18
O=C(COC(=O)c1cccc(Br)c1)NC(=O)NC1CCCC1,x,-43%,0.46µM*,x,-14
COc1ccccc1CCCNC(=O)C1CCC(=O)N(CCc2ccc(Cl)cc2)C1 (stereo unspecified),-12%,0%,u,u,-51*
CO[C@@H]1COC(=O)[C@H]2CCCN2C(=O)[C@@H](C)COC(=O)C/C=C\[C@H]1C,-15%[10 µM],x,x,3%[10 µM],x
CC(C)CC(CSc1ccc(Br)cc1)N1CCN(CCc2ccccc2)CCC1=O (stereo unspecified),-12%,x,x,33%,x
CCOc1ccc2nc(SCC(=O)NCc3ccco3)sc2c1,1%,-3%,20%,37%,28
N#Cc1cc2c(nc1SCC(=O)Nc1sc3c(c1C#N)CCC3)CCCCC2,-6%,18µM*,0.82µM*,-28%,-8
Cc1onc(-c2ccccc2Cl)c1C(=O)O/N=C(\N)c1cccc([N+](=O)[O-])c1,x,x,x,x,-62*
CC(=O)Nc1ccc(S(=O)(=O)Nc2c(C)n(C)n(-c3ccccc3)c2=O)cc1,-3%,-2%,u,-5%,8
Nc1ccccc1C(=O)/C=C\c1ccc2c(c1)OCO2,-1%[10 µM],x,x,20%[10 µM],x
SMILES,Gal4-VP16 FLuc,SW480 rerep,MCF10A rereplic,RORg inh,IL1B secr inh
CCCc1cc(C(=O)Nc2ccc(C(=O)c3ccc(C)cc3)cc2)n(C)n1,5%,82%,18µM*,u,-63*
C=CCNC(=O)/C(C#N)=C/c1ccc(OS(=O)(=O)c2ccc(C)cc2)c(OC)c1,u,u,u,11µM*,-79*
Cc1ccccc1OCC(=O)Nc1nc2ccccc2[nH]1,u,2%,-6%,7.1µM*,-23
Nc1nc(N)c2cc(Sc3ccc4ccccc4c3)ccc2n1,u,u,16µM*,u,u
CCc1cccc2c(C(=O)COC(=O)[C@@H]3CC(O)CN3S(=O)(=O)c3ccccc3[N+](=O)[O-])c[nH]c12 (stereo partly specified),x,-13%,-4%,x,-76*
C=C1C[C@@H]2C[C@@H]2CN(S(=O)(=O)c2ccc(C)cc2)[C@@H]1COCc1ccccc1,x,x,x,x,3
CCCCN(C=O)c1c(CC)nc2c(OCC3CCCCC3)cccn12,x,x,x,x,-4
CC(C)C(=O)Nc1nnc(-c2ccccc2)o1,u,-10%,-2%,u,5
CCN(Cc1ccccc1)S(=O)(=O)c1ccc(C(=O)N(CCCN(C)C)c2nc3c(F)cccc3s2)cc1,u,u,u,u,-77*
Cc1ccc(O)c(C2=NNC(c3ccc(Cl)cc3)C2)c1 (stereo unspecified),13µM*,u,3%,7.9µM*,2
CCN(CC)c1nc(-c2ccc(Cl)cc2)cc(C(F)(F)F)c1C#N,0%,u,1.2µM*,-2%,0
O=C(Nc1cccc(Cl)c1)Nc1nnc(-c2ccncc2)s1,-11%,12µM*,5.8µM*,u,9
Cn1ccc2c(-c3ccc(C(=O)O)cc3)cc3c(c21)C1CCC3O1 (stereo unspecified),x,x,x,x,18
Cc1ccc(OCC(=O)NNC(=O)CSc2ncc(C#N)c(N)n2)cc1,u,-7%,-11%,0.71µM*,5
Cc1ccc(-c2cnc3c(Cl)c(C)nn3c2)cc1,u,10µM*,u,4%,32
Cc1cccc(NC(=S)N2CCCCC2c2cccnc2)c1C (stereo unspecified),8%,-4%,2%,-28%,22
Cc1ccc(/C=N/NC(=O)c2ccc(-c3ccccc3)cc2)o1,u,-6%,u,13µM*,-8
Cc1ccc(NC(=S)N/N=C/c2cccn2Cc2ccccc2F)cc1,1.1µM*,-1%,2%,0.35µM*,9
CN1CCN(/N=C/c2ccc(-c3ccccc3)cc2)CC1,-6%,u,u,34%,-55*
CCOC(=O)[C@]1(C(NC(=O)OC)c2ccco2)CCCC1=O (stereo partly specified),0%[10 µM],x,x,-17%[10 µM],x
O=C(COC(=O)/C=C/c1cccc(C(F)(F)F)c1)NCCN1C(=O)CSC1=O,x,12%,26µM*,x,-8
